# Measurements from PubChem BioAssay (EPA / NIEHS).
# Active and inactive are the calls of the source. The calls were made as follows, unless noted: active = hit-call score of the fitted dose curve at least 0.9, where 1 is the maximum; inactive = score below 0.9.
# Legend:
# [1] = read-out: Monocyte Chemoattractant Protein-1 (MCP1), CCL2 (gene 6347); experiment: BSK_LPS_MCP1: BioMAP Diversity Plus: LPS Assay for Monocyte Chemoattractant Protein-1 (MCP1) Biomarker Activity (AID 2283081); conditions: primary human HUVEC with PBMC; actives raise or lower the signal;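 as to AC50: secreted MCP-1 protein quantified by ELISA in culture supernatant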
# Method in brief: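 LPS-stimulated HUVEC/PBMC co-culture; chemical, 24 h; MCP-1 by ELISA; bidirectional fit vs DMSO; cytotoxicity via SRB (0.1% stain, 10% TCA fix, 560 nm) in parallel wells.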
# [2] = BSK_LPS_PGE2: BioMAP Diversity Plus: LPS Assay for Prostaglandin E2 (PGE2) Biomarker Activity (AID 2283082); conditions: primary human HUVEC with PBMC; actives raise or lower the signal;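 as to AC50: secreted prostaglandin E2 measured by ELISA in LPS-stimulated co-culture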
# Method in brief: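 PGE2 release measured by ELISA in an LPS-activated co-culture of human umbilical vein endothelial cells and peripheral blood mononuclear cells, read at 24 h post-dosing. DMSO served as baseline for bidirectional curve fitting.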
# [3] = read-out: Macrophage colony-stimulating factor (MCSF), CSF1 (gene 1435); experiment: BSK_LPS_MCSF: BioMAP Diversity Plus: LPS Assay for Macrophage colony-stimulating factor (MCSF) Biomarker Activity (AID 2283083); conditions: primary human HUVEC with PBMC; actives raise or lower the signal
# Method in brief: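 Compound is added to a human vascular primary co-culture of umbilical vein endothelium and blood mononuclear cells. After 24 h, M-CSF is quantified by ELISA. Signal changes are fitted in both directions against DMSO.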
# [4] = read-out: Tissue Factor, F3 (gene 2152); experiment: BSK_LPS_TissueFactor: BioMAP Diversity Plus: LPS Assay for Tissue Factor Biomarker Activity (AID 2283084); conditions: primary human HUVEC with PBMC; actives raise or lower the signal
# Method in brief: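 In this co-culture system of umbilical vein endothelium with PBMC, stimulated with LPS, cell-surface CD142 is detected by ELISA at 24 h. Endpoint values derive from bidirectional fitting, DMSO serving as baseline.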
# [5] = read-out: Tumor necrosis factor (Homo sapiens) (UniProt P01375); experiment: BSK_LPS_TNFa: BioMAP Diversity Plus: LPS Assay for Tumour Necrosis Factor alpha (TNFa) Biomarker Activity (AID 2283085); conditions: primary human HUVEC with PBMC; actives raise or lower the signal;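 as to AC50: TNFa protein level quantified by ELISA in the co-culture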
# Method in brief: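 TNFa was quantified by ELISA in LPS-activated co-cultures of human endothelial cells and PBMC, 24 h post-dosing. Both increases and decreases versus DMSO were fitted.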
# [6] = read-out: Vascular cell adhesion molecule 1 (VCAM1), VCAM1 (gene 7412); experiment: BSK_LPS_VCAM1: BioMAP Diversity Plus: LPS Assay for Vascular cell adhesion molecule 1 (VCAM1) Biomarker Activity (AID 2283086); conditions: primary human HUVEC with PBMC; actives raise or lower the signal
# Method in brief: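 VCAM-1 quantified by ELISA in an LPS-activated co-culture of human endothelial cells and peripheral blood mononuclear cells, read 24 h post-treatment. Fitted in both directions versus DMSO; parallel SRB staining flags overt cytotoxicity.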
# [7] = read-out: CD38, CD38 (gene 952); experiment: BSK_SAg_CD38: BioMAP Diversity Plus: SAg Assay for CD38 Biomarker Activity (AID 2283087); conditions: primary human HUVEC with PBMC; actives raise or lower the signal
# Method in brief: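 CD38 quantified by ELISA (fluorescence) in a superantigen-activated endothelial cell–PBMC co-culture at 24 h post-dose. Activity fitted in both directions relative to DMSO; parallel SRB and Alamar Blue cytotoxicity read-outs.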
# [8] = read-out: CD40, CD40 (gene 958); experiment: BSK_SAg_CD40: BioMAP Diversity Plus: SAg Assay for CD40 Biomarker Activity (AID 2283088); conditions: primary human HUVEC with PBMC; actives raise or lower the signal
# Method in brief: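 Fluorescence ELISA read-out of CD40 from umbilical vein endothelium plus peripheral blood mononuclear cells, sampled 24 h after dosing. Values come from bidirectional curve fitting with DMSO as baseline.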
# [9] = read-out: Monocyte Chemoattractant Protein-1 (MCP1), CCL2 (gene 6347); experiment: BSK_SAg_MCP1: BioMAP Diversity Plus: SAg Assay for Monocyte Chemoattractant Protein-1 (MCP1) Biomarker Activity (AID 2283090); conditions: primary human HUVEC with PBMC; actives raise or lower the signal
# Method in brief: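 Values derive from bidirectional fitting of ELISA-measured MCP1 against DMSO controls. Readings were taken 24 h after dosing human vascular endothelial cells co-cultured with peripheral blood mononuclear cells under superantigen stimulation.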
# [10] = read-out: E-selectin (Homo sapiens) (UniProt P16581); experiment: BSK_SAg_Eselectin: BioMAP Diversity Plus: SAg Assay for Eselectin Biomarker Activity (AID 2283091); conditions: primary human HUVEC with PBMC; actives raise or lower the signal
# Method in brief: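 Primary human endothelial cells and peripheral blood mononuclear cells were co-cultured and exposed to chemical for 24 hours. E-selectin levels were then quantified by ELISA, with bidirectional curve fitting normalised to DMSO controls.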
# [11] = read-out: Monokine induced gamma interferon (MIG), CXCL9 (gene 4283); experiment: BSK_SAg_MIG: BioMAP Diversity Plus: SAg Assay for Monokine induced gamma interferon (MIG) Biomarker Activity (AID 2283092); conditions: primary human HUVEC with PBMC; actives raise or lower the signal
# Method in brief: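 Measures CXCL9 protein by ELISA in a human vascular primary-cell co-culture (umbilical vein endothelium with PBMC) 24 h after chemical addition. Activity is scored up or down from the DMSO control.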
# [12] = BSK_SAg_PBMCCytotoxicity: PBMC Cytotoxicity Assessment in the BioMAP Diversity Plus: SAg Assay (AID 2283093); conditions: primary human HUVEC with PBMC;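 also: PBMC viability measured as Alamar Blue reduction fluorescence at 546/580 nm; fitted both ways against DMSO so a hit may be loss or gain of signal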;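 as to AC50: PBMC superantigen activated with SEB plus TSST-1 one hour after compound addition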
# Method in brief: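 Alamar Blue reduction (6 h, ex/em 546/580 nm) read after 90 h culture of PBMC pre-dosed 1 h then stimulated with SEB plus TSST-1, 20 ng/mL each. Gain or loss of signal fitted relative to DMSO.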
# [13] = read-out: Interleukin-8 (IL8), CXCL8 (gene 3576); experiment: BSK_SAg_IL8: BioMAP Diversity Plus: SAg Assay for Interleukin-8 (IL8) Biomarker Activity (AID 2283094); conditions: primary human HUVEC with PBMC; actives raise or lower the signal
# Method in brief: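 ELISA readout of IL-8 from a superantigen-activated endothelial/PBMC primary human co-culture, taken 24 h post-dosing and fitted in both directions against DMSO; parallel SRB total-protein staining flags overt cytotoxicity.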
# [14] = BSK_SAg_Proliferation: Cell Proliferation Assessment in the BioMAP Diversity Plus: SAg Assay (AID 2283095); conditions: primary human HUVEC with PBMC;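 also: relative cell number as total protein by SRB absorbance in sub-confluent culture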
# Method in brief: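 Relative cell number in the endothelial cell/PBMC co-culture was quantified at 96 h by SRB staining (0.1% SRB, 10% TCA fixation, read at 560 nm). Curves were fitted in both directions relative to DMSO baseline.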
# [15] = BSK_SAg_SRB: Viability Assessment in the BioMAP Diversity Plus: SAg Assay (AID 2283096); conditions: primary human HUVEC with PBMC;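 also: cells read one day after compound addition; hits may be either gain or loss of signal compared with DMSO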
# Method in brief: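 SRB absorbance at 560 nm served as the viability read-out. Cells (HUVEC plus peripheral blood mononuclear cells) were TCA-fixed and stained 24 h post-dosing; activity fitted in both directions against DMSO controls.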
# [16] = read-out: CD69, CD69 (gene 969); experiment: BSK_SAg_CD69: BioMAP Diversity Plus: SAg Assay for CD69 Biomarker Activity (AID 2283089); conditions: primary human HUVEC with PBMC; actives raise or lower the signal;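 as to AC50: cell surface CD69 protein quantified by ELISA with fluorescence detection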
# Method in brief: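 Endothelial/PBMC co-culture; chemical added; 24 h incubation; CD69 ELISA with fluorescence detection; bidirectional fit vs DMSO.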
# [17] = molecular target: human CYP1A2, CYP1A2 (gene 1544) (UniProt P05177); experiment: NVS_ADME_hCYP1A2: NovaScreen (NVS) CYP450-related Enzyme Activity (ADME) Assay for human CYP1A2 (AID 2283102; active = hit-call score of the fitted dose curve at least 0.9, where 1 is the maximum;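 also: fluorescence from turnover of a fluorogenic substrate by recombinant insect-cell CYP1A2; potency for inhibition since loss of fluorescence marks reduced CYP1A2 activity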)
# Method in brief: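 Compounds were tested at 10 uM in duplicate against recombinant CYP1A2 produced in insect cells. Enzyme activity was measured by fluorescence 0.5 h after dosing, with loss of signal versus acetonitrile control. Active compounds were re-tested in concentration series.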
# [18] = molecular target: human CYP2C8, CYP2C8 (gene 1558) (UniProt P10632); experiment: NVS_ADME_hCYP2C8: NovaScreen (NVS) CYP450-related Enzyme Activity (ADME) Assay for human CYP2C8 (AID 2283104)
# Method in brief: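 Fluorescence readout of substrate turnover by recombinant CYP2C8 after 0.5 h, baseline acetonitrile. Single-concentration duplicate screen at 10 uM preceded singleton concentration series (max 20 uM) for compounds passing the inhibition threshold.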
# Sequence of Tumor necrosis factor (Homo sapiens) (P01375 whole entry, looked up): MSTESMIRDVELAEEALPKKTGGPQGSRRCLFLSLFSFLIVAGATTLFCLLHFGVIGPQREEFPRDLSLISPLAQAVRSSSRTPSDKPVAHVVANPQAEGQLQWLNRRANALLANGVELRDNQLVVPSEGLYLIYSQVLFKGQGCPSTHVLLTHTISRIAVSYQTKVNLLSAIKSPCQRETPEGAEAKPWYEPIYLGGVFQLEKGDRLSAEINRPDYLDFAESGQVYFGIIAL
# Sequence of E-selectin (Homo sapiens) (P16581 whole entry, looked up): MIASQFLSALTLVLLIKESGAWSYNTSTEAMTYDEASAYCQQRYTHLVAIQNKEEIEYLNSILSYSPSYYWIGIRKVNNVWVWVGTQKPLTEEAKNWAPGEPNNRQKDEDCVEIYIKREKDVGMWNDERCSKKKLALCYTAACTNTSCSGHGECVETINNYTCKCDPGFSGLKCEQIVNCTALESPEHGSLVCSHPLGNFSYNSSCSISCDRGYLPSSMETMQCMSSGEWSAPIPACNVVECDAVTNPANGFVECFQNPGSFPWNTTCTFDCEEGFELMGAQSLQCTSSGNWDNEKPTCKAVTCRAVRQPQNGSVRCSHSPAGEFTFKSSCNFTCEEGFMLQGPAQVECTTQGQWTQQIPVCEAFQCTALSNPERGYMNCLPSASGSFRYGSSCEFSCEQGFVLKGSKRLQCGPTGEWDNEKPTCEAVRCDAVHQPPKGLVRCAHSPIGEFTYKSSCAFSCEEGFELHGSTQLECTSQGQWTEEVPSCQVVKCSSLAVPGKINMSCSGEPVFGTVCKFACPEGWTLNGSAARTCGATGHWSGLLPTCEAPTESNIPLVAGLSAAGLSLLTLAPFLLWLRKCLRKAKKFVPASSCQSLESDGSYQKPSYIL
# Sequence of human CYP2C8, CYP2C8 (gene 1558) (P10632 whole entry, looked up): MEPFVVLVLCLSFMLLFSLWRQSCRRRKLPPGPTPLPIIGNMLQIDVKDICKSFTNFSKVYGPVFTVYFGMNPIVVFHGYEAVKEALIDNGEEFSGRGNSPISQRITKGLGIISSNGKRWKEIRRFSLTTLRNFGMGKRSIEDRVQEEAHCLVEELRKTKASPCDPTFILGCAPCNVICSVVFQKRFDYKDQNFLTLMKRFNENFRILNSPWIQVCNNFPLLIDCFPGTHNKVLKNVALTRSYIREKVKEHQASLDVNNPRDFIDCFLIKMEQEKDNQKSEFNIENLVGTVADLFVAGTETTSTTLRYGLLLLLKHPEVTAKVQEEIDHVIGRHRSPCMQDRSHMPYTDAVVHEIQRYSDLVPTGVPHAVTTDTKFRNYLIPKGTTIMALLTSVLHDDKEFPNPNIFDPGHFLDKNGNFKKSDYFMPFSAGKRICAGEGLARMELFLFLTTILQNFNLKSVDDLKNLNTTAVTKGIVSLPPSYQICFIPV
# Sequence of human CYP1A2, CYP1A2 (gene 1544) (P05177 whole entry, looked up): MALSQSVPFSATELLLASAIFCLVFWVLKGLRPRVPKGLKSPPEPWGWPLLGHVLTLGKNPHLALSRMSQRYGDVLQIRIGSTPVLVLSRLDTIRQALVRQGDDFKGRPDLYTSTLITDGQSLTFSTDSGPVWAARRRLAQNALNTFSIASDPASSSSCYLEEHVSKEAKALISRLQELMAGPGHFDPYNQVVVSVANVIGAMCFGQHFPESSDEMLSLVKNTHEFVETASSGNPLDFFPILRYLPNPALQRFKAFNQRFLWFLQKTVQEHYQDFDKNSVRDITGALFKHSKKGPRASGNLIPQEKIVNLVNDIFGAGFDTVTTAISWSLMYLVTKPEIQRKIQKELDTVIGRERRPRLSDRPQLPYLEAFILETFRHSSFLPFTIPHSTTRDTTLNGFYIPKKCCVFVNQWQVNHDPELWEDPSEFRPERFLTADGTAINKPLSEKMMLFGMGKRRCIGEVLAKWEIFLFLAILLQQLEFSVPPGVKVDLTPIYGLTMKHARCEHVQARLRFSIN
smiles,measurement,setting,value
CCOc1cc(Oc2ccc(C(F)(F)F)cc2Cl)ccc1[N+](=O)[O-],outcome,[1],inactive
same,outcome,[2],inactive
same,AC50,[3],5.45 µM (active)
same,outcome,[4],inactive
same,outcome,[5],inactive
same,outcome,[6],inactive
same,AC50,[7],8.23 µM (active)
same,outcome,[8],inactive
same,outcome,[9],inactive
same,AC50,[10],9.5 µM (active)
same,outcome,[11],inactive
same,outcome,[12],inactive
same,AC50,[13],12.5 µM (active)
same,AC50,[14],18.5 µM (active)
same,AC50,[15],13.3 µM (active)
CC(Oc1ccc(Cl)cc1Cl)C(=O)O (centres undefined),outcome,[1],inactive
same,outcome,[2],inactive
same,outcome,[3],inactive
same,outcome,[4],inactive
same,outcome,[5],inactive
same,outcome,[6],inactive
same,outcome,[7],inactive
same,outcome,[8],inactive
same,outcome,[9],inactive
same,outcome,[10],inactive
same,outcome,[11],inactive
same,outcome,[12],inactive
same,outcome,[13],inactive
same,outcome,[14],inactive
same,outcome,[15],inactive
CC(C)C1(C)N=C(c2nc3ccccc3cc2C(=O)O)NC1=O (centres undefined),outcome,[1],inactive
same,outcome,[2],inactive
same,AC50,[3],2.62 µM (active)
same,outcome,[4],inactive
same,outcome,[5],inactive
same,outcome,[6],inactive
same,outcome,[7],inactive
same,AC50,[8],1.33 µM (active)
same,outcome,[16],inactive
same,outcome,[9],inactive
same,outcome,[10],inactive
same,outcome,[11],inactive
same,outcome,[12],inactive
same,outcome,[13],inactive
same,outcome,[14],inactive
same,outcome,[15],inactive
COP(N)(=O)SC (centres undefined),outcome,[1],inactive
same,AC50,[2],20 µM (active)
same,outcome,[3],inactive
same,outcome,[4],inactive
same,outcome,[5],inactive
same,outcome,[6],inactive
same,outcome,[7],inactive
same,outcome,[8],inactive
same,outcome,[9],inactive
same,outcome,[10],inactive
same,outcome,[11],inactive
same,outcome,[12],inactive
same,outcome,[13],inactive
same,outcome,[14],inactive
same,outcome,[15],inactive
COC(=O)N(OC)c1ccccc1COc1ccn(-c2ccc(Cl)cc2)n1,AC50,[1],9.04 µM (active)
same,AC50,[2],0.215 µM (active)
same,AC50,[3],14.1 µM (active)
same,outcome,[4],inactive
same,AC50,[5],9.8 µM (active)
same,AC50,[6],13 µM (active)
same,AC50,[7],5.43 µM (active)
same,AC50,[8],15 µM (active)
same,AC50,[16],3.97 µM (active)
same,AC50,[9],4.97 µM (active)
same,AC50,[10],3.97 µM (active)
same,AC50,[11],11.9 µM (active)
same,AC50,[12],0.222 µM (active)
same,AC50,[13],2.92 µM (active)
same,AC50,[14],3.97 µM (active)
same,AC50,[15],8.48 µM (active)
same,AC50,[17],0.912 µM (active)
same,outcome,[18],inactive
